# In the antibiotic and cytotoxicity screens of Wong et al. (2023):
# Screen size: about 39,000 compounds; about 1,500 (3.8%) were called active. Many of the other results were omitted from the sample, so actives are more common in it than they were.
# Tested on: HSkMC (human skeletal muscle cells)
# Test: cytotoxicity call (relative viability < 0.9)
# Conditions: 10 µM
row,SMILES,cytotoxicity call
1,COC1=C(OC)C(=O)C(C/C=C(\C)CC/C=C(\C)CC/C=C(\C)CC/C=C(/C)CC/C=C(\C)CC/C=C(\C)CC/C=C(\C)CC/C=C(\C)CC/C=C(\C)CCC=C(C)C)=C(C)C1=O,inactive
2,CN1C2=CC(=O)/C(=N\NC(N)=O)C=C2C[C@H]1S(=O)(=O)O,inactive
3,CC(N)O.Cc1cc(CC(C)CC(C)(C)C)n(O)c(=O)c1 (configuration not stated),inactive
4,C[C@H]1CN([C@@H](C)CO)C(=O)c2cc(NC(=O)Nc3ccccc3)ccc2O[C@@H]1CN(C)Cc1ccc(C(F)(F)F)cc1,inactive
5,C[C@@H]1CN([C@@H](C)CO)C(=O)c2cc(NC(=O)Cc3ccccc3)ccc2O[C@H]1CN(C)Cc1ccc(Oc2ccccc2)cc1,inactive
6,CN(C)C(=O)C[C@H]1C=C[C@@H](NC(=O)C2CC2)[C@@H](CO)O1,inactive
7,CC(=O)Nc1ccc(S(=O)(=O)CCO)cc1,inactive
8,C[C@@H]1CN([C@H](C)CO)C(=O)Cc2cc(NS(=O)(=O)c3ccccc3)ccc2O[C@@H]1CN(C)Cc1ccc(C(=O)O)cc1,inactive
9,CC(C)NC(=O)N(C)C[C@@H]1Oc2ccc(NC(=O)NC3CCCCC3)cc2C(=O)N([C@H](C)CO)C[C@@H]1C,inactive
10,Cc1noc(C)c1NC(=O)N(C)C[C@H]1Oc2ccc(NS(=O)(=O)c3cccs3)cc2CC(=O)N([C@@H](C)CO)C[C@H]1C,inactive
11,Cc1noc(C)c1S(=O)(=O)Nc1ccc2c(c1)C(=O)N([C@@H](C)CO)C[C@@H](C)[C@@H](CN(C)Cc1ccc(C(F)(F)F)cc1)OCCCC[C@@H](C)O2,inactive
12,O=C(N[C@H]1CC[C@H](CC(=O)N2CCOCC2)O[C@H]1CO)c1ccc2c(c1)OCO2,inactive
13,C[C@@H]1CN([C@@H](C)CO)C(=O)Cc2cc(NC(=O)Cc3cn(C)c4ccccc34)ccc2O[C@H]1CN(C)Cc1ccc(Cl)c(Cl)c1,inactive
14,C[C@H]1CN([C@@H](C)CO)C(=O)c2cc(Br)cnc2O[C@H]1CN(C)Cc1ccccc1C(=O)O,inactive
15,CN[C@@H]1[C@@H](C)O[C@@H](O[C@H]2[C@H](C)O[C@@H](O[C@@H]3/C(C)=C/C[C@@H]4C[C@@H](C[C@]5(C=C[C@H](C)[C@@H](C(C)C)O5)O4)OC(=O)[C@@H]4C=C(C)[C@@H](O)[C@H]5OC/C(=C\C=C\[C@@H]3C)[C@]54O)C[C@@H]2OC)C[C@H]1OC,active
16,O=C1OC2(c3ccccc31)c1cc(I)c(O)c(I)c1Oc1c2cc(I)c(O)c1I,active
17,C[C@@H]1CN([C@H](C)CO)C(=O)c2cc(NC(=O)NC3CCCCC3)ccc2O[C@@H](C)CCCCO[C@H]1CN(C)Cc1ccc(C(F)(F)F)cc1,inactive
18,COc1ccc([C@H]([C@H](Cc2ccccc2)OC(C)=O)N(CC#C[C@@H](O)c2ccccc2)[C@@H](Cc2ccccc2)C(OC)OC)cc1,inactive
19,C[C@H](CO)N1C[C@H](C)[C@@H](CN(C)C(=O)C2CCCCC2)OCCCC[C@H](C)Oc2ccc(NC(=O)Cc3ccccc3)cc2C1=O,inactive

row,SMILES,cytotoxicity call
1,C[C@H](CO)N1C[C@H](C)[C@H](CN(C)C(=O)Nc2cccc(Cl)c2Cl)OCc2ccccc2-c2c(n(C)c3ccccc23)C1=O,inactive
2,C[C@H]1CN([C@@H](C)CO)C(=O)c2cccc(NC(=O)Nc3ccc(C(F)(F)F)cc3)c2O[C@H]1CN(C)Cc1ccc(-c2ccccc2)cc1,inactive
3,Cc1ccc(S(=O)(=O)N(C)C[C@H]2OCCCC[C@H](C)Oc3ccc(NC(=O)Nc4ccc(F)cc4)cc3C(=O)N([C@@H](C)CO)C[C@@H]2C)cc1,inactive
4,C[C@H](CO)N1C[C@H](C)[C@@H](CN(C)C(=O)Nc2ccc3c(c2)OCO3)Oc2ccc(NS(C)(=O)=O)cc2CC1=O,inactive
5,C[C@@H]1CN([C@@H](C)CO)C(=O)Cc2cc(NS(=O)(=O)c3cccs3)ccc2O[C@@H]1CN(C)S(=O)(=O)c1cccs1,inactive
6,Cc1noc(C)c1NC(=O)Nc1cccc2c1O[C@@H](CN(C)C(=O)Nc1cccc3ccccc13)[C@@H](C)CN([C@H](C)CO)C2=O,inactive
7,COc1ccc(NC(=O)Nc2ccc3c(c2)C(=O)N([C@H](C)CO)C[C@@H](C)[C@H](CN(C)C(=O)Nc2c(C)noc2C)OCCCC[C@@H](C)O3)cc1,inactive
8,Cc1ccc(S(=O)(=O)N(C)C[C@@H]2OCCCC[C@@H](C)Oc3ccc(NS(=O)(=O)c4ccc(F)cc4)cc3C(=O)N([C@H](C)CO)C[C@H]2C)cc1,active
9,CCN(CC)CCOc1ccc2c(c1)C(=O)c1cc(OCCN(CC)CC)ccc1-2,inactive
10,CC(C)C[C@H](NC(=O)CNC(=O)c1cc(Cl)ccc1Cl)B1OC(=O)C[C@](CC(=O)O)(C(=O)O)O1,active
11,C[C@H]1CN([C@@H](C)CO)C(=O)Cc2cc(NS(C)(=O)=O)ccc2O[C@@H]1CN(C)Cc1ccc(C(=O)O)cc1,inactive
12,COc1ccc(S(=O)(=O)N(C)C[C@@H]2Oc3ccc(NC(=O)Nc4cc(Cl)cc(Cl)c4)cc3CC(=O)N([C@@H](C)CO)C[C@@H]2C)cc1Cl,active
13,C[C@@H]1CC[C@@]2(OC1)O[C@H]1C[C@H]3[C@H]4C[C@@H](O)[C@H]5C[C@@H](O[C@@H]6O[C@H](CO)[C@H](O[C@@H]7O[C@H](CO)[C@@H](O)[C@H](O[C@@H]8OC[C@@H](O)[C@H](O)[C@H]8O)[C@H]7O[C@@H]7O[C@H](CO)[C@@H](O)[C@H](O)[C@H]7O)[C@H](O)[C@H]6O)CC[C@]5(C)[C@@H]4CC[C@]3(C)[C@H]1[C@@H]2C,active
14,COc1ccc(NC(=O)N(C)C[C@@H]2Oc3ncc(C#C[C@H](C)O)cc3C(=O)N([C@H](C)CO)C[C@@H]2C)cc1,inactive
15,C[C@@H]1CN([C@H](C)CO)C(=O)Cc2cc(NC(=O)Nc3ccc(F)cc3)ccc2O[C@H]1CN(C)Cc1ccc(-c2ccccc2)cc1,active
16,CN(C)C(=O)c1cccc(-c2ccc3n(c2=O)C[C@H]2[C@H](CO)[C@@H](C(=O)NCC4CC4)N[C@@H]32)c1,inactive
17,C[C@H](CO)N1C[C@H](C)[C@H](CN(C)CC2CCCCC2)OCCCC[C@H](C)Oc2ccc(NC(=O)Nc3ccccc3)cc2C1=O,active
18,C[C@H](CCC(=O)NCCS(=O)(=O)O)[C@H]1CC[C@H]2[C@@H]3[C@H](O)C[C@@H]4C[C@H](O)CC[C@]4(C)[C@H]3C[C@H](O)[C@]12C,inactive
